cardiac RTF act: increases calcium sensitivity of human cardiac regulated thin filaments; P19429+P45379; IANBD-labeled TnC RTF fluorescence at EC20 calcium; 0% EC20 calcium, 100% full calcium; activation, % at 7.2 µM; 340,000 compounds, 0.24% hits; AID 493008;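 active = activation above the mean over all tested compounds plus 3 SD, cut at about 30% in these data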;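 also: rise in fluorescence read as greater calcium sensitivity of cardiac thin filaments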
CRFR2-BP antag: blocks CRF-induced signaling of the CRF-BP/CRF-R2 complex; HEK293 CRF-R2/CRF-BP, CRF-induced calcium fluorescence; inhibition, % at 11.8 µM; 350,000 compounds, 0.59% hits; AID 588475;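 active = inhibition of the ligand-induced calcium signal above about 50% at the single tested concentration, limit read from the data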
Myeloid diff 2: compounds promoting myeloid differentiation. ER-HoxA9 myeloid progenitors, lysozyme-GFP differentiation, flow cytometry. AID 624256. 360,000 compounds, 1% hits. calls only at 10 µM;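 active = normalized GFP-positive differentiation at or above the plate's own cutoff, the solvent-only control mean plus 3 SD; inconclusive = no clear call, values can overlap the other calls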;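 also: cells exposed to compound for four days before flow analysis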
CRFR2-BP ag: CRF-BP/CRF-R2 complex agonism. 350,000 compounds, 0.46% hits. HEK293 CRF-R2/CRF-BP, calcium dye fluorescence (FLIPR); percent of saturating CRF peptide response. activation, % at 13.2 µM;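 active = activation of at least 50%, plus an integration ratio under a set limit after plate pattern correction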
RTF Ca sens inh: cardiac RTF calcium desensitization | P19429+P45379 | AID 493244 | IANBD-labeled cardiac RTF, Ca2+ fluorescence | inhibition, % at 7.15 µM | 340,000 compounds, 0.12% hits;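 active = inhibition above the mean inhibition of all tested compounds plus 3 SD, cut at about 17% in these data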;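 also: assay run at fixed EC70 calcium of 1.6 mM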
Myeloid diff CP1: myeloid differentiation induction; shares compounds with Myeloid diff 2; ER-HoxA9 myeloid progenitors, GFP/Mac1 double-positive flow; calls only; 2,300 compounds, 2% hits; AID 651706;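 active = share of green or green-and-red cells above 9 and 9% in run 1 or 4 and 3% in run 2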
GFP autofluor: flagged as fluorescent in myeloid differentiation counter-screen. shares compounds with Myeloid diff 2. 2,300 compounds, 7.4% hits. ER-HoxA9 myeloid progenitors, no estrogen, GFP autofluorescence flow cytometry; vehicle wells 0%, positive control 100%. fluorescence response, % (no concentration beside the values);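 active = over 5% cells positive for green fluorescent reporter, or over 2% positive for both it and APC stain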
Of the large screens only hits and unclear results are named; the others gave an inactive call (follow-up assays come after a bar, where shown). Shown are actives, neighbours in structure and some others; about 2.2% of the full set was active somewhere.

O=C(OCc1ccccc1)N1CCC2CC1c1ccc(N3CCN(Cc4ccc5c(c4)OCO5)CC3)cc12 (stereo not drawn)	none (no result: cardiac RTF act, CRFR2-BP antag, CRFR2-BP ag, RTF Ca sens inh)
CC1CCN(CC(=O)Nc2ccccc2C#N)CC1	Myeloid diff 2 active | Myeloid diff CP1 inactive | GFP autofluor inactive
CC[C@]12c3[nH]c4ccc(OC)cc4c3CCN1C(=O)C(CC(=O)NCCN1CCOCC1)C[C@@H]2C(=O)N1CCN(C(=O)c2ccco2)CC1 (stereo partly drawn)	none
CCOC(=O)C1(CCOc2ccccc2)CCN(Cc2cccc(OC)c2)CC1	Myeloid diff 2 active | Myeloid diff CP1 inactive | GFP autofluor inactive
Cc1ccccc1C(=O)N[C@H](C(=O)OCC(=O)NC1CC1)C(C)C	none
Cc1ccc(S(=O)(=O)Nc2cccc(C(=O)NCc3cccnc3)c2)cc1F	none | Myeloid diff CP1 inactive | GFP autofluor inactive
COc1ccc(-c2ncccc2O)cc1	none (no result: Myeloid diff 2)
COc1ccc(C(=O)Nc2nccs2)cc1OC	Myeloid diff 2 active | Myeloid diff CP1 inactive | GFP autofluor inactive
N#Cc1ccsc1NC(=O)COC(=O)c1cc2ccccc2cc1O	none
N#C/C(=C\N1CCN(Cc2ccc3c(c2)OCO3)CC1)c1nc2ccccc2s1	none | Myeloid diff CP1 active | GFP autofluor inactive
O=S(=O)(NC1CCN(Cc2ccccc2)CC1)c1cccc2cccnc12	none | Myeloid diff CP1 inactive | GFP autofluor inactive
c1ccc(Cn2ncc3c(NCc4ccco4)ncnc32)cc1	none | Myeloid diff CP1 inactive | GFP autofluor inactive
CS(=O)(=O)c1ccc2nc(NC(=O)CS(=O)(=O)Cc3ccccc3)sc2c1	Myeloid diff 2 active | Myeloid diff CP1 inactive | GFP autofluor inactive
O=C(Nc1ccc(Cl)cn1)c1ccc([N+](=O)[O-])o1	Myeloid diff 2 active | Myeloid diff CP1 inactive | GFP autofluor inactive
Cc1onc(-c2ccccc2Cl)c1C(=O)N1C=CC(C(F)(F)Cl)=NCC1	Myeloid diff 2 active | Myeloid diff CP1 inactive | GFP autofluor inactive
COc1ccccc1C(=O)N/C(=C\c1cn(S(=O)(=O)N(C)C)c2ccccc12)C(=O)N1CCN(C)CC1	Myeloid diff 2 inconclusive (no result: cardiac RTF act, RTF Ca sens inh)
NNC(=O)c1ccc(CSc2nc3ccccc3[nH]2)cc1	none | Myeloid diff CP1 inactive | GFP autofluor inactive
OCC1(Cc2cccc(Cl)c2)CCCN(Cc2ccc(F)c(F)c2)C1 (stereo not drawn)	none
CN(C)c1ccc(C=Nc2ccc(N(C)C)cc2)cc1	none
COC(=O)c1ccccc1S(=O)(=O)N1CCC(C(=O)OCc2ccc([N+](=O)[O-])cc2)CC1	none
O=C(NC1CCCCC1)c1cccc2c1C(=O)c1ccc(N3CCC(Cc4ccccc4)CC3)cc1S2(=O)=O	cardiac RTF act 89.7, Myeloid diff 2 active, CRFR2-BP ag 58.4 | Myeloid diff CP1 inactive | GFP autofluor inactive
CCOC(=O)c1ccc(NC(=O)c2nc[nH]c2C(=O)N(C)CCO)cc1	Myeloid diff 2 active (no result: cardiac RTF act, RTF Ca sens inh) | Myeloid diff CP1 inactive | GFP autofluor inactive
CCN(CC)C(=O)CSc1nnc(SC(C)C(=O)NC2CC2)s1 (stereo not drawn)	none | Myeloid diff CP1 inactive | GFP autofluor inactive
COc1ccc(N(C)C(=O)C2CCCN2S(=O)(=O)c2cccc3nsnc23)c(OC)c1 (stereo not drawn)	Myeloid diff 2 inconclusive
O=C(NCC1CCCN(C(=O)Cc2ccccc2Cl)C1)c1ccc(F)cc1 (stereo not drawn)	none
CS(=O)(=O)N(Cc1ccc(Cl)cc1)c1ccc(C(=O)NCCSc2ccccn2)cc1	Myeloid diff 2 active, CRFR2-BP ag 54 | Myeloid diff CP1 inactive | GFP autofluor inactive
CCCCNC(=O)NNC(=O)c1cc(C)on1	none
Cc1cc(C)nc(Oc2ccc(Br)cc2)n1	none
CCOc1cccc(NC(=O)C2CC(=O)N(c3ccc(F)cc3)C2)c1 (stereo not drawn)	none
COc1cccc(C=Nc2cccc3c(=O)[nH][nH]c(=O)c23)c1O	Myeloid diff 2 active | Myeloid diff CP1 inactive | GFP autofluor inactive
COc1cccc(NC(=O)CN(C)C(=O)CC(NC(=O)c2ccccc2Cl)c2ccccc2)c1 (stereo not drawn)	none
CCc1nc(SCC(=O)c2c[nH]c3ccccc23)n[nH]1	none | Myeloid diff CP1 inactive | GFP autofluor inactive
COc1ccc(S(=O)(=O)NCC2CCC(C(=O)NCCCN3CCCC3=O)CC2)cc1 (stereo not drawn)	Myeloid diff 2 inconclusive
OC(C#CCN1CCCC1)(c1ccccc1)c1cccnc1 (stereo not drawn)	none (no result: cardiac RTF act, RTF Ca sens inh)
C#CC[N+]1(CC#Cc2cccc(C)c2)CCCCC1	none | Myeloid diff CP1 inactive | GFP autofluor inactive
O=C(NCc1cccnc1)c1ccc([N+](=O)[O-])o1	Myeloid diff 2 active | Myeloid diff CP1 inactive | GFP autofluor inactive
O=C(CC1C(=O)NCCN1C(=O)Nc1ccccc1)Nc1cccc(C(F)(F)F)c1 (stereo not drawn)	Myeloid diff 2 active | Myeloid diff CP1 inactive | GFP autofluor inactive
Oc1ccc(Cl)cc1CNCc1ccc(C(F)(F)F)cc1	none
CC(C)(C)OC(=O)N(CCc1ccccc1)Cc1ccccc1OCc1cccc(NC(=O)C2CC2)c1	Myeloid diff 2 active | Myeloid diff CP1 inactive | GFP autofluor inactive
O=C(N/N=C/c1ccc([N+](=O)[O-])o1)c1cc2ccccc2o1	none | Myeloid diff CP1 inactive | GFP autofluor inactive
O=C(O)c1ccccc1N/N=C/c1c(Sc2nnnn2-c2ccccc2)nc2ccccn2c1=O	Myeloid diff 2 active | Myeloid diff CP1 active | GFP autofluor inactive
COc1ccc(C(=O)OCC(=O)NC(=O)NC2CCCC2)cc1OC	none
COc1cc(N)c(Cl)cc1C(=O)OCC(=O)NC(=O)NCc1ccco1	none
Cc1ccccc1Nc1nc(N)nc(COC(=O)c2ccccc2)n1	none
O=C1NC[C@@H](CCCCN2C[C@H](Cc3ccccc3)N(CCc3ccc(O)cc3)C(=O)C2=O)N(CC2CCCCC2)C1=O	none (no result: cardiac RTF act, CRFR2-BP antag, CRFR2-BP ag, RTF Ca sens inh)
O=C(Cn1nnc2ccccc21)N1CCCCC1	none
O=C(O)c1ccc(N=Cc2c(O)ccc3oc4c(c23)CCCC4)cc1	none
C#CCCC/C(=C\C(=O)N(C)[C@H](C(=O)N(C)[C@H](C(=O)N(C)[C@H](C(=O)N(C)[C@H](C(N)=O)C(C)C)C(C)C)C(C)C)C(C)C)OC	none | Myeloid diff CP1 inactive | GFP autofluor inactive
CCc1ccc(-c2cc(C(F)(F)F)n3nc(C(=O)Nc4c(C)nn(Cc5ccccc5Cl)c4C)cc3n2)s1	none
CC(OC(=O)CCN1C(=O)C2CC=CCC2C1=O)C(=O)Nc1ccc(F)cc1 (stereo not drawn)	none
CCCN(CCC)CCCNC(=S)Nc1ccc2nc3n(c(=O)c2c1)CCCCC3	none
NC(=O)c1ccsc1NC(=O)CCS(=O)(=O)c1ccc(F)cc1	Myeloid diff 2 active | Myeloid diff CP1 inactive | GFP autofluor inactive
CC(C)(C)C(=O)NC(=S)NNC(=O)c1ccncc1	none
Cc1cc(OCC(=O)OCC(=O)N(C)C2CCS(=O)(=O)C2)ccc1Cl (stereo not drawn)	none
CN(C(=O)c1cccc(NC(=O)Cc2ccc(NC(=O)C3CCN(C(=O)c4ccccc4)CC3)cc2)c1)C1CCCCC1	none
